Several values for one entry are separate records, joined by “and”; a condition that tells them apart may be missing. Identical values can stand only once. Records with an inconclusive call do not appear. Activity calls are given as the source filed them. Calls follow the shape of the full dose curve.
% is scaled to controls: 0 for no effect and ±100 for the full control effect; potency is read from the fitted curve at half-maximal effect.

This experiment can be described thus: p53 small molecule agonists, cell-based qHTS assay with human liver microsomes: qHTS cell viability counter screen (AID 1963579). Also: nearly all actives have a fitted effect of over 45% in size. The settings on record: p53RE-bla HCT-116 viability, ATP luminescence, 16 h, HLM; series mostly up to 66 µM; activity change, negative = cytotoxicity: at the top concentration. From the text: National Center for Advancing Translational Sciences [NCATS]
Division of Preclinical Innovation [DPI]
U.S. Environmental Protection Agency [EPA]
National Institutes of Environmental Health Sciences [NIEHS]
National Toxicology Program [NTP]
U.S. Food and Drug Administration [FDA]
p53, a tumor suppressor protein, is activated following cellular insult, including DNA damage and other cellular stresses. The activation of p53 regulates cell fate by inducing DNA repair, cell cycle arrest, apoptosis, or cellular senescence. The activation of p53, therefore, is a good indicator of DNA damage and other cellular stresses. […] The activation of the reporter gene under culture conditions can be detected by fluorescence intensity. This cell line was used to screen the Tox21 10K compound library in the condition of presence of human liver microsomes and to identify agonists that activate the p53 signaling pathway after in vitro metabolic activation (Ooka et al., Archive of Toxicology 96:1975-1987, 2022).
Tox21 Assay Protocol Summary:
The p53RE-bla cells were dispensed at 4,000cells/3ul/well in 1536-well black-clear bottom plates. After the assay plates were incubated at 37 C, 5% CO2 incubator for 5 hours, 23 nL of compounds dissolved in DMSO, positive controls or DMSO only was transferred to the assay plate. Following compound addition, 3 uL of human liver microsomes (XenoTech, Kansas City, KS) at final concentration of 0.5 mg/mL and 1uL of B-Nicotinamide adenine dinucleotide 2'-phosphate (NADPH) at final concentration of 0.5 mg/mL were transferred to the assay plate. The plates were incubated at 37 C for 16 hours. 1 uL of LiveBLAzer detection mixture was added to each well and the plates were incubated at room temperature in the dark for 2 h. Fluorescence intensity at 460 and 530 nm emission and 405 nm excitation were measured by an Envision plate reader. For cell viability readout that measures cytotoxicity, 4 ul/well of CellTiter-Glo reagent was added into the assay plates using a Flying Reagent Dispenser. After 30 min incubation at room temperature, the luminescence intensity in the plates was measured using a ViewLux plate reader.
Take `CCOP(=O)(CN(CCO)CCO)OCC`: the “activity change, negative = cytotoxicity” value was 11.5% (inactive).
On the same count and under the same terms, in the case of `CCCCN=C=O` it was -4.12% (inactive).
On to `Clc1ccccc1Cl`, for which the Potency entry is “inactive”.
Regarding `ClCCN1CCCC1`, the “activity change, negative = cytotoxicity” value is -2.81% [at 30.3 µM] (inactive).
The same measure, in the same setting: in the case of `Cc1ccccc1CCl` it was 0.988% (inactive).
In the case of `O=P(O)(O)CN(CP(=O)(O)O)CP(=O)(O)O`, the Potency result was “inactive”.
Turning to `NNC(N)=S`, the “activity change, negative = cytotoxicity” value was -28.9% (inactive).
Consider `Oc1cc(Cl)ccc1Cl`, for which the Potency result is “inactive”.
On the same count and under the same terms, in the case of `O=C(O)C(Br)Br` it was “inactive”.
On to `COC(=O)c1cncn1C(C)c1ccccc1` (stereo not given), for which the “activity change, negative = cytotoxicity” value was -8.36% [at 30.3 µM] (inactive).
For the compound `C[C@]12CCC(=O)C=C1CC[C@@H]1[C@@H]2CC[C@@]2(C)[C@H]1CC[C@]2(C)O`, the “activity change, negative = cytotoxicity” value is 0.106% [at 30.3 µM] (inactive).
Consider `COC(=O)NC(=S)Nc1ccccc1NC(=S)NC(=O)OC`, for which the Potency result was “inactive”.
In the case of `CCCCCCI`, the “activity change, negative = cytotoxicity” value is 5.3% (inactive).
Still for that read-out and setting: as for `COCC(=O)N(c1c(C)cccc1C)[C@H](C)C(=O)OC`, the figure is 4.42% (inactive).
As to `Cc1ccc2c(c1N)C(=O)c1ccccc1C2=O`, the Potency entry is “inactive”.
On the same count and under the same terms, in the case of `Cc1cccc(N)c1N` it was “inactive”.
Take `Nc1nc(=S)[nH][nH]1`: the “activity change, negative = cytotoxicity” value is 7.68% (inactive).
With `ClCc1cccnc1`, the Potency result is “inactive”.
Take `O=C(O)C(F)(F)C(F)(F)C(F)(F)C(F)(F)C(F)(F)C(F)(F)C(F)(F)C(F)(F)F`: the “activity change, negative = cytotoxicity” value was -15.5% (inactive).
The same measure, in the same setting: in the case of `O=Cc1ccc(Cl)cc1Cl` it was 7.09% (inactive).
Take `Nc1ccc(Cl)cc1`: the Potency entry is “inactive”.
Same read-out and setting: as for `NNC(=S)NN`, the entry is “inactive”; as for `CN(C)c1nc(=O)n(C2CCCCC2)c(=O)n1C`, “inactive”.
With `COC(=O)Cc1ccccc1`, the “activity change, negative = cytotoxicity” value is -12.3% (inactive).
`CC1COC2(c3ccccc3Cl)c3cc(Cl)ccc3NC(=O)CN12` (stereo not given): the “activity change, negative = cytotoxicity” value is 24% [at 30.3 µM] (inactive).
Turning to `CNc1cnn(-c2cccc(C(F)(F)F)c2)c(=O)c1Cl`, the Potency entry was “inactive”.
As to `CNC(=O)Oc1c(C(C)(C)C)cc(C)cc1C(C)(C)C`, the “activity change, negative = cytotoxicity” value was -2.81% (inactive).
Still for that read-out and setting: in the case of `CC(C)c1ccc(NC(=O)N(C)C)cc1` it was 1.24% (inactive).
In the case of `C[CH2][Hg][S]c1ccccc1C(=O)O`, the Potency is 10.2 µM (active) and 11.2 µM (active).
As for `C=CCSSCC=C`, the “activity change, negative = cytotoxicity” value was 0.73% (inactive).
For the compound `CCCOC(=O)c1ccccc1C(=O)OCCC`, the Potency entry was “inactive”.
With `Cl/C=C\CCl`, the “activity change, negative = cytotoxicity” value is -0.539% (inactive).
As to `CCCCCCCC[N+](C)(CCCCCCCC)CCCCCCCC`, the Potency was 5.75 µM (active) and 6.47 µM (active) and 25.7 µM (active).
Consider `O=C(Cl)CCl`, for which the “activity change, negative = cytotoxicity” value was -0.472% (inactive).
Take `[Cl-].[Cl-].[Hg+2]`: the Potency was 5.74 µM (active) and 10.2 µM (active).
On the same count and under the same terms, in the case of `Cc1ccc(N)cc1Cl` it was “inactive”.
As for `Nc1nc(N)nc(Cl)n1`, the “activity change, negative = cytotoxicity” value was -5.72% (inactive).
For the compound `C[Si](Cn1cncn1)(c1ccc(F)cc1)c1ccc(F)cc1`, the Potency entry was “inactive”.
For the compound `NCC(O)c1ccc(O)cc1` (stereo not given), the Potency result was “inactive”.
Same read-out and setting: in the case of `C=CC(=O)OCCCCCC(C)C` it was “inactive”.

The values are drawn from PubChem BioAssay (Tox21).
